Assay outcomes (PubChem BioAssay)
TDP1 cell CPT = DT40-hTDP1 cell growth loss with CPT; Potency, µM (titrated, usually from 46.2 µM), for the others: at the top dose activity change, negative = growth inhibition, hits mostly inhibitors; hit rate 12% among 420,000; chicken DT40 Tdp1-/-;hTDP1 cells + 20 nM CPT, ATP luminescence, 48 h; further: potency means the concentration at half of the fitted maximal effect; nearly all actives have a fitted effect of over 55% in size
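Cell growth measured by CellTiter-Glo luminescence after a minimum 48 h, 37 C compound exposure with 20 nM CPT in Tdp1-knockout DT40 cells stably expressing hTDP1, seeded 400/well; qHTS titration format.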
12-LOX inh = inhibitors of human 12S-lipoxygenase ALOX12; purified 12hLO, xylenol orange hydroperoxide absorbance; Potency, µM (highest dose often 108 µM), without a hit: at the highest dose activity change, negative = inhibition, actives largely listed as inhibitors; hit rate 1.1% among 580,000; AID 1671190; further: potency means the concentration at half of the fitted maximal effect
Target sequence (P18054 whole entry, looked up): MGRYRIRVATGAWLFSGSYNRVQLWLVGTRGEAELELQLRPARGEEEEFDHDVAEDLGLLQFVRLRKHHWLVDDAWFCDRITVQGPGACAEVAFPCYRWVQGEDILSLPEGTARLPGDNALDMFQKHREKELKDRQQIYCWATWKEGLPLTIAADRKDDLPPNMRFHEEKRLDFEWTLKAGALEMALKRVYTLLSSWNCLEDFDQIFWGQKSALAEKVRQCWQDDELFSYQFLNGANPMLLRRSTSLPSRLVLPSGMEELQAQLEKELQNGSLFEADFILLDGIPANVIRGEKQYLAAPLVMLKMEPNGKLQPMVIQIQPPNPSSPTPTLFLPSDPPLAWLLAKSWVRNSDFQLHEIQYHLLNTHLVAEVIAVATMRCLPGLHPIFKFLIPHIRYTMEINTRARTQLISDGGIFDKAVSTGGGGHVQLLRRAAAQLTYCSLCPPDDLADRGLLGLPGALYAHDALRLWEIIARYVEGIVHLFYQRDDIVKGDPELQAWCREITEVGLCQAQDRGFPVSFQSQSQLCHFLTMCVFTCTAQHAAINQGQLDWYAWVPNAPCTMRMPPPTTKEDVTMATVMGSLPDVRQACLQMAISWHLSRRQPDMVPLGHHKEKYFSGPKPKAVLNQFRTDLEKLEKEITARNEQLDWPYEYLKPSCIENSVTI
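Purified human 12hLO (150 nM final) in 25 mM Hepes, 0.01% Triton X-100, pH 7.0 was preincubated 15 min at room temperature with compound. Then 40 uM arachidonic acid was added, 30 min. Hydroperoxide was read by Fe-XO absorbance ratio 573/405 nm.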
TDP1 cell noCPT = qHTS for Inhibitors of human tyrosyl-DNA phosphodiesterase 1 (TDP1): qHTS in cells in absence of CPT; DT40 Tdp1-/- hTDP1 cells, no CPT, ATP luminescence, 48 h; Potency, µM (doses to about 46.2 µM), for inactives: at the highest dose activity change, negative = growth inhibition, hits mostly inhibitors; hit rate 15% among 420,000; further: potency means the concentration at half of the fitted maximal effect; nearly all actives have a fitted effect of over 55% in size
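Growth kinetics read by CellTiter-Glo luminescence after ≥48 hr at 37 °C. Cells: DT40 Tdp1-/- stably carrying human TDP1, 400 per well, compound exposure in the absence of CPT (DMSO vehicle).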
HT1080-NT tox = kills 2HG-producing HT-1080-NT fibrosarcoma cells. HT-1080-NT fibrosarcoma viability, CellTiter-Glo ATP luminescence, 48 h. Potency, µM (highest dose often 46.1 µM), without a hit: top-dose activity, negative = less viability, usual class: cytotoxic. hit rate 1.6% among 360,000;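 further: NT is the 2HG producing partner of a matched IDH1 knockdown line; potency means the concentration at half of the fitted maximal effect; 0% = DMSO-treated cells and -100% = media-only wells without cells; nearly all actives have a fitted effect of over 55% in size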
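Viability by CellTiter-Glo luminescence after 48 h compound exposure at 37C of HT-1080-NT cells (750/well, RPMI, 5% FBS). % activity scaled between DMSO wells and medium-only wells, then curve-fitted and categorized by curve class.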
HT1080 IDH1KD tx = kills HT-1080 cells with IDH1 knockdown; HT-1080 IDH1 knockdown viability, ATP luminescence, 48 h; Potency, µM (top dose mostly 46.1 µM), for inactives: top-dose activity, negative = toxicity, usual class: cytotoxic; AID 686971; hit rate 2% among 360,000;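 further: potency means the concentration at half of the fitted maximal effect; 0% = DMSO wells and -100% = cell-free medium wells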
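Viability of IDH1-knockdown HT-1080 fibrosarcoma cells was assessed by CellTiter-Glo after 48 h at 37 °C with titrated compound; concentration-effect curves were classified by fit quality and response size.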
IL1B secr inh = blocks inflammasome-driven IL-1 beta release; THP-1 LPS/ATP IL-1B secretion, AlphaLISA, 16 h; hits give low values; activity change, % at 57.5 µM; hit rate 4.7% among 360,000; in the data active means activity change below about -50%; inconclusive means mostly about -30% to -49%
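Secreted IL-1B measured by AlphaLISA bead assay after 16 h compound exposure of THP-1 cells; compounds (final up to 57.5 uM) added 1 h before LPS (250 ng/mL) and ATP (1.25 mM) stimulation; lower signal means less secretion.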
Starred values were filed as active, the others as inactive; ? = inconclusive; . = no result shown; [ ] = another dose, or the depositor's remark. Shown is part of a subset that was picked to be rich in hits. Unless noted, the call rests on the fitted dose curve; in most records, active means well fitted curve in the direction sought with a large enough effect; inconclusive means small, poorly fitted or top-dose-only effect, or another doubt; inactive means no such curve, though single readings can be large; an effect the other way counts as inactive or inconclusive. Unless noted, on the % scale 0 is the no-effect control and ±100 the full control effect.

SMILES	TDP1 cell CPT	12-LOX inh	TDP1 cell noCPT	HT1080-NT tox	HT1080 IDH1KD tx	IL1B secr inh
CCOC(=O)c1ccc(NC(=S)N2CCSC2c2c(F)cc(F)cc2F)cc1 (configuration not stated)	23µM*	-1%	26µM*	-3%	-7%	-18
Cc1cccc(C2CC(=O)Nc3cc4c(cc32)OCO4)c1 (configuration not stated)	?	-10%	21µM*	.	.	.
Oc1ccc2ccccc2c1CNc1ccccn1	-8%	35µM*	0%	6%	13%	-5
O=C(COC(=O)c1ccccc1Cl)NCc1cccs1	-4%	-5%	0%	5%	9%	7
CCOC(=O)[C@]12CCCC=C1N(Cc1ccc3c(c1)OCO3)C(=O)[C@H](CC(=O)NCCc1ccccc1OC)C2	?	16%	16µM*	?	-28%	?
O=C(Cc1ccccc1F)NCCc1c[nH]c2ccccc12	.	-15%	.	.	.	.
O=c1c2[nH]c3ccccc3c2ncn1Cc1ccco1	-3%	19%	-1%	-4%	-7%	3
O=[N+]([O-])c1ccccc1/C=C1\C=Cc2ccccc21	8%	.	-24%	.	.	.
CCOc1ccc2nc(/N=C/c3c(C)[nH]n(-c4ccc(C)cc4)c3=O)sc2c1	16µM*	-13%	?	?	?	-6
CC(=O)Nc1ccc(Nc2nc(-c3c(C)nc4ccccn34)cs2)cc1	1µM*	?	0.82µM*	?	2.9µM*	?
Cc1cc(C)n(/N=C/c2ccc(C(C)C)cc2)c(=O)c1C#N	?	-10%	8.2µM*	12%	15%	-18
Cc1ccc(NS(=O)(=O)c2ccc(C(=O)NCc3ccc(S(N)(=O)=O)cc3)cc2)cc1	?	?	?	0%	3%	-9
N#CC1=C(N)Oc2c(ccc3cccnc23)C1c1cccnc1 (configuration not stated)	5.8µM*	?	5.2µM*	7.3µM*	8.2µM*	62
CC1CCN(C(=O)C(=O)N2CCN(c3nc(-c4ccco4)c4c(c3C#N)CC(C)(C)OC4)CC2)CC1	.	14µM*	.	.	.	.
CC(=O)c1cccc(NS(=O)(=O)c2c(C)nc3sc(C)cn3c2=O)c1	18µM*	?	15µM*	.	.	.
COC(=O)C(=Nc1ccccc1)/C(C(=O)C(=O)N(C)c1ccccc1)=C(\O)c1ccccc1	25%	13µM*	7%	?	10%	-10
Cc1cccc(C(N)=O)n1	.	-17%	.	.	.	.
CC1(C)Cc2c(C#N)c(N3CCN(C(=O)c4ccccc4)CC3)nc(-c3ccco3)c2CS1	?	-37%	?	1%	-2%	-29
CC(=O)N1N=C(c2cccc(NS(C)(=O)=O)c2)CC1c1cccs1 (configuration not stated)	-6%	-7%	-2%	4%	4%	52
CCOc1ccccc1Nc1sc(C(=O)c2ccc(Cl)cc2)c(N)c1S(=O)(=O)c1ccccc1	-30%	-12%	?	.	.	.
COc1ccc(CC(=O)NC2CC(=O)N(c3cccc(F)c3)C2)cc1 (configuration not stated)	7%	?	-16%	.	.	.
CCC(=O)Nc1nc(-c2ccc3c(c2)OCCO3)cs1	?	-33%	-21%	-4%	-1%	?
C/C(=N\O)C(C)Oc1ccc(Cl)cc1 (configuration not stated)	2%	4%	-15%	22%	-4%	-14
C[C@H](O)C#Cc1cnc2c(c1)C(=O)N([C@H](C)CO)C[C@@H](C)[C@H](CN(C)C(=O)Nc1ccc(C(F)(F)F)cc1)O2	12µM*	-21%	7.3µM*	-3%	12%	?
CCCc1cnc(NCCNCC(O)COc2ccc(Cl)c(Cl)c2)nc1 (configuration not stated)	16µM*	?	16µM*	18µM*	21µM*	.
SMILES	TDP1 cell CPT	12-LOX inh	TDP1 cell noCPT	HT1080-NT tox	HT1080 IDH1KD tx	IL1B secr inh
C=CCNC(=O)C(NC(=O)c1ccc(OC)cc1)C1CCN(C(=O)c2cccc(OC)c2)CC1 (configuration not stated)	.	47%	.	.	.	.
COc1ccc(COC[B-](F)(F)F)cc1	3%	11%	-17%	-4%	1%	-53*
Cn1c(=O)c2c(nc(CN3CCc4ccccc4C3)n2Cc2ccc(Cl)cc2)n(C)c1=O	-18%	-19%	-4%	-1%	5%	10
CCOc1ccccc1CNC(=O)C1CCCN(c2ncnc3onc(-c4ccc(F)cc4)c23)C1 (configuration not stated)	?	-22%	21µM*	.	.	.
O=C(NCCCc1ccccc1)c1n[nH]c2c1CN(C(=O)c1c(F)cccc1F)CC2	.	5%	.	.	.	.
OC1(c2cccc(C(F)(F)F)c2)CCN(Cc2nnnn2Cc2ccccc2)CC1	?	-4%	?	-10%	-25%	-70*
CC1(C)C(=O)N(CC(=O)NC2CC2)c2ccc(S(=O)(=O)N3CCOCC3)cc21	.	-17%	.	.	.	.
COC(=O)c1ccccc1NC(=O)c1ccc(COc2cccc3ccccc23)o1	?	45µM*	?	-6%	-1%	28
COc1cccc(N2CCN(C(=O)COc3ccc(NC(=O)C4CC4)cn3)CC2)c1	.	3%	.	.	.	.
O=C(C1COc2ccccc2O1)N1CCN(c2nc3c(F)cccc3s2)CC1 (configuration not stated)	?	?	23µM*	.	.	.
CC1(C)CC(=O)C2=C(C1)NC(SCC(=O)Nc1ccccc1)=C(C#N)C2c1ccco1 (configuration not stated)	?	-19%	?	0%	-2%	?
CCCCCCCN1CCN=C1Nc1ccccc1	23µM*	-24%	26µM*	-1%	-3%	?
O=c1[nH]nc(CNc2ccc(O)cc2)c2ccccc12	?	5%	21µM*	-17%	?	-101*
